The record followed here is PubChem BioAssay (NCATS).

The nature of test [1]: Confirmation and Secondary Assay for Modulators of Hemoglobin Beta Chain Splicing at IVS2 654 locus (AID 910).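 Further: per-well total GFP intensity by laser scanning cytometry after 2-day treatment; % of control where 0% means no effect.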 The settings on record: HeLa EGFP-654 splicing reporter, GFP fluorescence, 48 h; series mostly up to 46.1 µM. The essentials: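 HeLa cells stably carrying EGFP interrupted by mutant beta-globin IVS2-654 intron (CMV-driven) were treated with compound for 2 days at 37C; corrected splicing was scored as total peak GFP intensity per well (488 nm excitation, 500-520 nm emission).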

Test [2] in a line: Confirmation and Secondary Assay for Modulators of Hemoglobin Beta Chain Splicing at IVS2 705 locus (AID 930).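 Further: HeLa cells stably expressing the EGFP-705 splicing reporter; GFP fluorescence per well restored by corrected splicing of the IVS2-705 intron in EGFP; % of control where 0% means no effect.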 The settings on record: HeLa EGFP-705 splicing reporter, GFP fluorescence, 48 h; series mostly up to 46.1 µM. In outline: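 HeLa EGFP-705 reporter; 500 cells/well, o/n 37C 5% CO2; cpd 2 d; 488 ex/500-520 em laser scan; total peak GFP intensity/well. Ref: 500 nM […] antisense PNA.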

Test [3] is described as follows: qHTS Assay for Lipid Storage Modulators (AID 1519; calls by dose curve; on activity change, negative = inhibition: on the % scale 0 is the no-effect control and ±100 the full control effect). To be noted: Drosophila S3 cells, BODIPY lipid droplet/cell ratio, laser cytometry, cells loaded with oleic acid; for activity change, negative = inhibition: at 57.5 µM (top of the series). The essentials: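 Cells seeded at 5,000 per well were treated with compounds over a concentration series and loaded with oleic acid (400 uM, as added). Lipid droplet fluorescence (488 nm excitation, 500-530 nm channel) was read by laser-scanning cytometry and normalized to 20 uM Triacsin C.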
(In qHTS, concentration-response curves come from the screen itself.)

The target in test [4] is Ubiquitin carboxyl-terminal hydrolase 1 (Homo sapiens) (UniProt O94782). As to the kind of experiment: Inhibitors of USP1/UAF1: Pilot qHTS (AID 504865).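 Further: rhodamine fluorescence freed from ubiquitin-rhodamine substrate followed over time; top concentration of the series differs between compounds; on the % scale 0 is the no-effect control and ±100 the full control effect; nearly all actives have a fitted effect of over 35% in size.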 To be noted: purified USP1/UAF1, Ub-rhodamine cleavage fluorescence; series mostly up to 114 µM. In outline: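 Deubiquitinase activity followed as kinetic rhodamine fluorescence release from 150 nM Ub-Rho. 1 nM USP1/UAF1 with compound, after 15 min room-temperature preincubation, in HEPES pH 7.8 buffer containing TCEP, EDTA, BSA and Tween-20.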

Test [5] concerns the target Cytochrome P450 3A4 (Homo sapiens) (UniProt P08684). Briefly: qHTS Assay for Activators of Cytochrome P450 3A4 (AID 885). Further: nearly all actives have a fitted effect of over 65% in size. To be noted: recombinant CYP3A4, Luciferin-PPXE luminescence, 60 min; series mostly up to 57.1 µM. In outline:
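Human CYP3A4 (20 nM) with Luciferin-PPXE at 25 uM (its KM) in 200 mM KPO4; 10 min compound preincubation, then NADPH regeneration and 60 min reaction at RT. Luciferin read by luminescence; normalized to 57 uM ketoconazole full inhibition.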

[6] abbreviates: measured here: cell count channel max response.
[7] abbreviates: measured here: lipid channel max response.

SMILES strings stand for the structures. Results filed as inconclusive are left out. Active and inactive are the calls of the source. Unless noted, the call rests on the fitted dose curve; in most records, active means well fitted curve in the direction sought with a large enough effect; inconclusive means small, poorly fitted or top-dose-only effect, or another doubt; inactive means no such curve, though single readings can be large; an effect the other way counts as inactive or inconclusive.

Ubiquitin carboxyl-terminal hydrolase 1 (Homo sapiens), sequence (O94782 whole entry, looked up): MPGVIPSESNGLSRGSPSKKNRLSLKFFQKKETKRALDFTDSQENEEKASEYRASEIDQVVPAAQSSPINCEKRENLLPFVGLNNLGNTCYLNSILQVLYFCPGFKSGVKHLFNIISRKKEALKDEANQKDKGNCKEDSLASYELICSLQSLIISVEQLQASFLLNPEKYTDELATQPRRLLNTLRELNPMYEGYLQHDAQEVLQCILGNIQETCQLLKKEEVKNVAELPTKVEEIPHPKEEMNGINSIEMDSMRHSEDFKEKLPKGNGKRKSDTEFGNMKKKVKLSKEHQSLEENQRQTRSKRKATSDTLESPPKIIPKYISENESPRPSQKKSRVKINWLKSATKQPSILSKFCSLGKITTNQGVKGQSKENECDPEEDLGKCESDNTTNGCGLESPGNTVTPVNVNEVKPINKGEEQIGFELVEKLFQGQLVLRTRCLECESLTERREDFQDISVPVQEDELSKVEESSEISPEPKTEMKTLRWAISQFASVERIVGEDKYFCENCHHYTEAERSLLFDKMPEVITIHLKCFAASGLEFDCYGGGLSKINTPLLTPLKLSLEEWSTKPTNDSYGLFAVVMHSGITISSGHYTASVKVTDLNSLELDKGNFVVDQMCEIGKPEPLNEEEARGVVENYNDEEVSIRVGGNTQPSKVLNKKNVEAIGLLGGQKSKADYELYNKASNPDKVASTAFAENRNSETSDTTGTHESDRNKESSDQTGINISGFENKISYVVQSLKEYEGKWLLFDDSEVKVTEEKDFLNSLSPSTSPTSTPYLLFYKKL
Cytochrome P450 3A4 (Homo sapiens), sequence (P08684 whole entry, looked up): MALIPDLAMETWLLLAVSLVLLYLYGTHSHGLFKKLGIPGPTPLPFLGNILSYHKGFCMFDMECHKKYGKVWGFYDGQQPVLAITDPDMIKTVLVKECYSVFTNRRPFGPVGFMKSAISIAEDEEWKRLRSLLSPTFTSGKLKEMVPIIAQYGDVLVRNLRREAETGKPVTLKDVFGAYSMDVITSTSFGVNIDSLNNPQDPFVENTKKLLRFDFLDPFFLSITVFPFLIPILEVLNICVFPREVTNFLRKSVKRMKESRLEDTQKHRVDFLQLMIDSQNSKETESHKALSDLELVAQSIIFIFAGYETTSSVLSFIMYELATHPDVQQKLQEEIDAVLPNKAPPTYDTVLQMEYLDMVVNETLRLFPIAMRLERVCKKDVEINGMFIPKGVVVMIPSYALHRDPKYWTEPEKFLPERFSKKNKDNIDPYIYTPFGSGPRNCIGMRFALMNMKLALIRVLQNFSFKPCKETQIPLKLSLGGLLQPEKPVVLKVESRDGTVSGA

For the molecule `COC1C[C@@H](O[C@@H]2C(C)C(=O)OC(C)C(C)[C@H](OC(C)=O)C(C)C(=O)[C@@]3(CO3)CC(C)C(OC3OC(C)CC(N(C)C)[C@H]3OC(C)=O)C2C)OC(C)[C@@H]1OC(C)=O` (some centres undefined), the Potency entry in test [1], in test [2] and in test [4] was “inactive” each time. Also, the activity change, negative = inhibition in test [3] was 6.97% (inactive). For the same molecule, the max response in test [3] (setting [6]) is 18.9%; in test [3] (setting [7]) it was 24.4%.

On to `O=C(O)CCC(=O)C(=O)O` (tested in a mixture with another compound), for which the Potency result in test [1], in test [2] and in test [4] was “inactive” in each case. For the same molecule, the activity change, negative = inhibition in test [3] was 3.77% (inactive). For the same molecule, the values for the max response in test [3] (setting [6]) and in test [3] (setting [7]) were 11.4% and 18.6%, respectively.

As for `C#C[C@@]1(O)CCC2C3CCC4=CC(=O)CCC4C3CC[C@@]21CC` (some centres undefined), the Potency entry in test [5], in test [1], in test [2] and in test [4] was “inactive” throughout. In addition, in test [3], the activity change, negative = inhibition is 8.95% (inactive). The values for the max response in test [3] (setting [6]) and in test [3] (setting [7]) were 17.8% and 32.9%, respectively.

`CC(=O)OC1CC2C(C)(C)C(O)C=C[C@@]2(C)C2CC[C@@]3(C)C(c4ccoc4)OC(=O)C4OC43[C@]12C` (some centres undefined): the Potency entry in test [1], in test [2] and in test [4] was “inactive” in each case. Further, in test [3], the activity change, negative = inhibition is 8.59% (inactive). Also, the results for the max response in test [3] (setting [6]) and in test [3] (setting [7]) were 21.3% and 29.9%, respectively.

Consider `CC1(C)C(O)C=C[C@@]2(C)C1CC(=O)O[C@@]1(C)C3=CC(=O)OC(c4ccoc4)[C@]3(C)CCC21` (some centres undefined), for which the Potency result in test [5], in test [2] and in test [4] was “inactive” each time. The activity change, negative = inhibition in test [3] is 9.57% (inactive). Also, the values for the max response in test [3] (setting [6]) and in test [3] (setting [7]) were 1.87% and 14.6%, respectively.

In the case of `COc1ccc(C(=O)c2ccc(O)cc2)c(O)c1O`, the Potency result in test [5], in test [1], in test [2] and in test [4] was “inactive” each time. The activity change, negative = inhibition in test [3] was 4.3% (inactive). In addition, the figures for the max response in test [3] (setting [6]) and in test [3] (setting [7]) were 2.91% and 8.25%, respectively.

As for `C=C1C[C@@]23C[C@@]1(O)CCC2[C@@]12C=CC(O)[C@](C)(C(=O)O1)C2C3C(=O)O` (some centres undefined), the Potency result in test [1], in test [2] and in test [4] was “inactive” in each case. The activity change, negative = inhibition in test [3] was 1.95% (inactive). Moreover, the max response in test [3] (setting [6]) worked out at 6.93%; in test [3] (setting [7]), 10.6%.

On to `CC(=O)[C@]1(O)CCC2C3CCC4=CC(=O)CC[C@@]4(C)C3CC[C@]21C` (some centres undefined), for which the Potency entry in test [1], in test [2] and in test [4] was “inactive” in each case. Also, the activity change, negative = inhibition in test [3] is 5.01% (inactive). The max response in test [3] (setting [6]) was 6.92%; in test [3] (setting [7]) it was 12.7%.

As to `COc1cc2cc[n+]3cc4c(OC)c(OC)ccc4cc3c2cc1OC`, the Potency entry in test [5], in test [1], in test [2] and in test [4] was “inactive” throughout. Besides, the activity change, negative = inhibition in test [3] is 10.9% (inactive). The max response stood at 22.9% in test [3] (setting [6]) and 39.6% in test [3] (setting [7]).

Regarding `CC(=O)OC1C[C@]2(C)C(C(C)=O)CCC2C2CCC3=CC(=O)CC[C@@]3(C)C12` (some centres undefined), the Potency entry in test [1], in test [2] and in test [4] was “inactive” in each case. In addition, in test [3], the activity change, negative = inhibition is 9.05% (inactive). Moreover, the max response in test [3] (setting [6]) was found to be 25.2%; in test [3] (setting [7]), 39.7%.

`CC1=C(C(=O)O)N2C(=O)C(NC(=O)C(N)c3ccc(O)cc3)C2SC1` (centres undefined): the Potency result in test [1], in test [2] and in test [4] was “inactive” each time. The activity change, negative = inhibition in test [3] was 7.51% (inactive). Also, the max response in test [3] (setting [6]) came out at 4.8%; in test [3] (setting [7]), 14.9%.

With `COc1ccc(C2Oc3cc(OC)cc(OC)c3CC2O)cc1` (centres undefined), the Potency entry in test [5], in test [2] and in test [4] was “inactive” throughout. In test [3], the activity change, negative = inhibition is 5.15% (inactive). For the same molecule, the max response is 15.1% in test [3] (setting [6]) and 23.9% in test [3] (setting [7]).

As to `CC(C)=CCOc1cc2oc(=O)ccc2cc1O`, the Potency result in test [1], in test [2] and in test [4] was “inactive” throughout. The activity change, negative = inhibition in test [3] is 12.4% (inactive). For the same molecule, the max response in test [3] (setting [6]) was -16.3%; in test [3] (setting [7]), -2.91%.

As for `COc1cc(-c2cc(=O)c3c(O)c(OC)c(OC)c(OC)c3o2)cc(OC)c1OC`, the Potency result in test [5], in test [1], in test [2] and in test [4] was “inactive” in each case. The activity change, negative = inhibition in test [3] is 0.715% (inactive). Also, the max response stood at 5.14% in test [3] (setting [6]) and 8.84% in test [3] (setting [7]).

On to `C[C@]12CCC3c4ccc(OS(=O)(=O)O)cc4CCC3C1CCC2=O` (some centres undefined), for which the Potency result in test [1], in test [2] and in test [4] was “inactive” in each case. For the same molecule, in test [3], the activity change, negative = inhibition was 9.98% (inactive). For the same molecule, the max response in test [3] (setting [6]) is 6.42%; in test [3] (setting [7]), 22.2%.

For the molecule `C[C@]12CCC3c4ccc(OC(=O)c5ccccc5)cc4CCC3C1CCC2=O` (some centres undefined), the Potency entry in test [1], in test [2] and in test [4] was “inactive” in each case. In addition, in test [3], the activity change, negative = inhibition was 11.1% (inactive). Moreover, the figures for the max response in test [3] (setting [6]) and in test [3] (setting [7]) were 14.4% and 28.4%, respectively.

Consider `C=C1C(=O)OC2CC1C(OC(C)=O)CC(C)=CCCC(C)=CCC[C@@]2(C)O` (some centres undefined), for which the Potency entry in test [1], in test [2] and in test [4] was “inactive” each time. In addition, the activity change, negative = inhibition in test [3] is -0.0283% (inactive). For the same molecule, the max response came to 10.1% in test [3] (setting [6]) and 14.3% in test [3] (setting [7]).

On to `CC(C)C(C)/C=C/C(C)C1CCC2C3=CCC4CC(=O)CC[C@@]4(C)C3CC[C@]21C` (some centres undefined), for which the Potency result in test [1], in test [2] and in test [4] was “inactive” in each case. Further, the activity change, negative = inhibition in test [3] is 5.02% (inactive). Besides, the max response was -0.92% in test [3] (setting [6]) and 5.16% in test [3] (setting [7]).

Turning to `NC1(C(=O)O)CCCC1`, the Potency result in test [1], in test [2] and in test [4] was “inactive” throughout. Further, the activity change, negative = inhibition in test [3] was -0.822% (inactive). The max response came out at 7.47% in test [3] (setting [6]) and 7.88% in test [3] (setting [7]).

In the case of `COC(=O)C(N)CS` (centres undefined), the Potency entry in test [1], in test [2] and in test [4] was “inactive” each time. In test [3], the activity change, negative = inhibition is 6.93% (inactive). For the same molecule, the max response in test [3] (setting [6]) turned out to be 11.1%; in test [3] (setting [7]), 22.7%.

On to `COC(=O)C1C(O)CC[C@@H]2CN3CCc4c([nH]c5ccccc45)C3C[C@@H]12` (some centres undefined), for which the Potency entry in test [2] and in test [4] was “inactive” each time. For the same molecule, in test [3], the activity change, negative = inhibition was 4.48% (inactive). The max response came out at 19.7% in test [3] (setting [6]) and 26.3% in test [3] (setting [7]).
